Laboratory results taken from the supplement of paper PMC3545927.
This is one part of the list. How many sequences the whole screen found active is unknown.

Target: furin, P09958
Assay: furin cleavage Z-score vs untreated control; higher = more cleavage, active = 3.5 or more, inactive = 1 or less, 8 variable residues between constant flanks
Method in brief: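 Furin cleavage was scored on 8-mer peptides joined to a cDNA oligonucleotide and bound to magnetic beads at the N-terminus. Digestion with purified furin (1:10 enzyme:substrate, 0.01 ml, 50 mM HEPES pH 7.5, CaCl2, NaCl) lasted 7.5, 15 or 30 min. Freed DNA was tagged with adapters by PCR, sequenced and counted; the cleavage Z-score is the lowess-adjusted log count versus furin-free reactions, scaled by median absolute deviation.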

Sequence of furin, P09958 (P09958 whole entry): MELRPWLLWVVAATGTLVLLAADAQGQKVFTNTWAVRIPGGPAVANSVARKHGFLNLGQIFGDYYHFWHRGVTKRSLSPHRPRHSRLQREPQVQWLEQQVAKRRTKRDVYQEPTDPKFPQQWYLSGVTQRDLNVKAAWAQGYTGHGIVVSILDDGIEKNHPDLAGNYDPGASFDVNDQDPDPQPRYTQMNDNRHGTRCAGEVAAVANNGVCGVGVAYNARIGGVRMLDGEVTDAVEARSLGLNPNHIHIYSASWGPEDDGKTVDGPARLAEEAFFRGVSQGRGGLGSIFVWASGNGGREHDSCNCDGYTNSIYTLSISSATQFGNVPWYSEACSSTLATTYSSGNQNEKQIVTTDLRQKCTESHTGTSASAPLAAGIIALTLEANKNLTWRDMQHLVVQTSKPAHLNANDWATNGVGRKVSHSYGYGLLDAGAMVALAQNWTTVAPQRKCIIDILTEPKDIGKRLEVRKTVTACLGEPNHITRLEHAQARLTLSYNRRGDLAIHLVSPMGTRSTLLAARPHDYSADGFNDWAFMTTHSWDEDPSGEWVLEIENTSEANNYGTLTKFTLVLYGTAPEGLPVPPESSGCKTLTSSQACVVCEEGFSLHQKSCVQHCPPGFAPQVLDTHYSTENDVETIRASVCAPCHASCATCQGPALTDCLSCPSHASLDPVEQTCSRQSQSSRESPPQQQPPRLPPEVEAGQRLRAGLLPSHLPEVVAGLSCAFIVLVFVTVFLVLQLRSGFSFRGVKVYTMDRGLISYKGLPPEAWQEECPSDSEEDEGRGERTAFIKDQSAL

Row | Sequence | furin cleavage Z-score (7.5 min) | furin cleavage Z-score (15 min) | furin cleavage Z-score (30 min)
1 | CASSIASWAIAGNASASA [HC514] | 0.395 (inactive) | 0.651 (inactive) | 2.3
2 | CAMEECSQHLAGNASASA [HC14] | 1.42 | 0.653 (inactive) | 1.44
3 | CASMGREIRSAGNASASA [FS-1082] | 4.08 (active) | 3.82 (active) | 3.6 (active)
4 | CASSNRSYRDAGNASASA [FS-1419] | 2.48 | 3.58 (active) | 4.08 (active)
5 | CARKKREITEAGNASASA [FS-2963] | 11.3 (active) | 12.7 (active) | 9.25 (active)
6 | CAVVCCSMWYAGNASASA [HC2068] | 1.14 | -0.944 (inactive) | 0.031 (inactive)
7 | CACGNTLTCYAGNASASA [HC1515] | -0.25 (inactive) | -2.28 (inactive) | -1.28 (inactive)
8 | CARGDSRGSLAGNASASA [HC733] | -0.929 (inactive) | -0.316 (inactive) | -0.341 (inactive)
9 | CARSSRHPRRAGNASASA [FS-714] | 5.43 (active) | 9.72 (active) | 6.86 (active)
10 | CAGRCREKRRAGNASASA [FS-431] | 6.37 (active) | 7.82 (active) | 6.78 (active)
11 | CAMWHREKRRAGNASASA [FS-1141] | 5.25 (active) | 5.23 (active) | 5.34 (active)
12 | CARSSRDSSAAGNASASA [FS-2092] | -0.528 (inactive) | -0.415 (inactive) | -0.31 (inactive)
13 | CARSSRSNGRAGNASASA [FS-3097] | -1.39 (inactive) | -0.51 (inactive) | -1.39 (inactive)
14 | CALTCYIKARAGNASASA [HC1517] | -0.101 (inactive) | 0.266 (inactive) | 1.28
15 | CARSSREKRRAGNASASA [FS-377] | 6.18 (active) | 7.1 (active) | 5.14 (active)
16 | CAPQGDAAQKAGNASASA [NG3] | -0.23 (inactive) | -2.31 (inactive) | 0.729 (inactive)
17 | CAVRVLEDGVAGNASASA [HC238] | -0.328 (inactive) | -0.295 (inactive) | 0.54 (inactive)
18 | CARGKRHLQGAGNASASA [FS-2671] | 8.58 (active) | 8.16 (active) | 8.59 (active)
19 | CARSFRSGDGAGNASASA [FS-2086] | 0.521 (inactive) | -1.18 (inactive) | 0.00797 (inactive)
20 | CARGKRSLDGAGNASASA [FS-2018] | 10.4 (active) | 10.4 (active) | 8.84 (active)
21 | CARGSRPSWGAGNASASA [HC211] | -1.28 (inactive) | -0.0322 (inactive) | -1.24 (inactive)
22 | CAEVPCHQPSAGNASASA [HC2382] | 0.495 (inactive) | -0.572 (inactive) | 1.13
23 | CAFLADGGCSAGNASASA [HC810] | -0.0827 (inactive) | -0.994 (inactive) | -0.4 (inactive)
24 | CAVVCCKMSYAGNASASA [HC111] | 2.65 | 1.75 | 0.575 (inactive)
25 | CAYKSRTKRSAGNASASA [FS-1581] | 12.8 (active) | 13.7 (active) | 8.1 (active)

Row | Sequence | furin cleavage Z-score (7.5 min) | furin cleavage Z-score (15 min) | furin cleavage Z-score (30 min)
26 | CAGRSRPDRSAGNASASA [FS-533] | 5.97 (active) | 7.05 (active) | 7.1 (active)
27 | CAHRGVTKRSAGNASASA [FS-1593] | 6.75 (active) | 7.15 (active) | 6.87 (active)
28 | CAGRSRTKRSAGNASASA [FS-1332] | 10.4 (active) | 9.78 (active) | 7.49 (active)
29 | CAFCVQPEKGAGNASASA [HC1443] | -1.06 (inactive) | -0.187 (inactive) | 0.825 (inactive)
30 | CAVVTCSMSYAGNASASA [HC2038] | 0.204 (inactive) | -0.0386 (inactive) | -0.133 (inactive)
31 | CASTPCSNHLAGNASASA [HC2541] | 0.901 (inactive) | 1.16 | 0.705 (inactive)
32 | CASHQRTKRSAGNASASA [FS-1165] | 8.79 (active) | 9.17 (active) | 6.69 (active)
33 | CAHRGPARRSAGNASASA [FS-1533] | 2.51 | 2.95 | 4.27 (active)
34 | CAKKQETKRSAGNASASA [FS-675] | -0.996 (inactive) | 0.0553 (inactive) | 0.952 (inactive)
35 | CAAKHRTKRSAGNASASA [FS-746] | 14.6 (active) | 14.7 (active) | 10.8 (active)
36 | CAEVPCHRPNAGNASASA [HC2421] | -0.123 (inactive) | 0.813 (inactive) | 1.61
37 | CAVVCPSMSYAGNASASA [HC100] | -0.389 (inactive) | 0.782 (inactive) | 1.57
38 | CAEQWRSRRSAGNASASA [FS-993] | 10.6 (active) | 9.84 (active) | 7.38 (active)
39 | CAHAWRSRRSAGNASASA [FS-1629] | 10.5 (active) | 8.73 (active) | 8.99 (active)
40 | CAEQIRQDRSAGNASASA [FS-1453] | -0.0806 (inactive) | 0.259 (inactive) | 0.047 (inactive)
41 | CARGRRSPHTAGNASASA [FS-3252] | 7.13 (active) | 8.09 (active) | 6.93 (active)
42 | CAGPGRPYRAAGNASASA [FS-784] | -0.745 (inactive) | 0.68 (inactive) | 0.71 (inactive)
43 | CARGRRKTGEAGNASASA [FS-3251] | -0.45 (inactive) | -1.86 (inactive) | 0.0435 (inactive)
44 | CARGRRDFPEAGNASASA [FS-2021] | 1.74 | 3.62 (active) | 3.22
45 | CAGARRSRRAAGNASASA [FS-422] | 7.16 (active) | 6.59 (active) | 5.19 (active)
46 | CAGPSRQNRGAGNASASA [FS-1330] | -0.197 (inactive) | -0.893 (inactive) | -0.697 (inactive)
47 | CAGVSRSCRAAGNASASA [FS-1005] | 3.78 (active) | 4.22 (active) | 5.16 (active)
48 | CAGARRSVIGAGNASASA [FS-1983] | -0.924 (inactive) | 0.507 (inactive) | -0.671 (inactive)
49 | CARGRKSPSKAGNASASA [FS-2673] | -0.571 (inactive) | -0.51 (inactive) | -0.0739 (inactive)
